Screening data as filed in PubChem BioAssay.
KCNQ2 enhance – potentiators of rat KCNQ2 potassium channel; B-score at 10 µM; 310,000 tested, 0.54% active; Potassium voltage-gated channel subfamily KQT member 2 (Rattus norvegicus), O88943; CHO-K1 KCNQ2, FluxOR thallium flux fluorescence; active compounds read high;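 active means fluorescence ratio B-score at least 3 SD of library B-scores, with initial fluorescence B-score within 3 of them, cut at about 5.3 in these data; same plate scores as AID 2156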;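 further: B-score of peak minus minimum over baseline fluorescence ratio after K+ and Tl+ stimulus; positive B-score means potentiation of KCNQ2 with more thallium influx and brighter signal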
KCNQ2 inh – rat KCNQ2 potassium channel inhibitors, primary screen, cell-based, CHO-K1, FluxOR thallium flux, B-score; Potassium voltage-gated channel subfamily KQT member 2 (Rattus norvegicus), O88943; 20 min; active compounds read low; B-score at 10 µM; 310,000 tested, 1.1% active; AID 2156, 2009;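 active means fluorescence ratio B-score at most minus 3 library SDs, with starting brightness B-score within 2 library SDs, cut at about -5.5 in these data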
Kir21 confirm – mouse Kir2.1 channel blockers, retest, confirmation, cell-based, FluxOR thallium flux, duplicate; shares compounds with KCNQ2 enhance; Kir2.1-expressing cells, FluxOR thallium flux fluorescence; active compounds read low; Tl flux remaining, % of negative control (active compounds read low), % at 10 µM; 2,300 tested, 41% active; AID 2032, 2009;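 active means Primary-screen hit whose thallium flux fell at least 3 control SD below untreated wells in both duplicates, with normal baseline fluorescence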;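 further: 0% = blank wells without stimulus and 100% = stimulated no-compound controls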
Target sequence (P35561 whole entry, looked up): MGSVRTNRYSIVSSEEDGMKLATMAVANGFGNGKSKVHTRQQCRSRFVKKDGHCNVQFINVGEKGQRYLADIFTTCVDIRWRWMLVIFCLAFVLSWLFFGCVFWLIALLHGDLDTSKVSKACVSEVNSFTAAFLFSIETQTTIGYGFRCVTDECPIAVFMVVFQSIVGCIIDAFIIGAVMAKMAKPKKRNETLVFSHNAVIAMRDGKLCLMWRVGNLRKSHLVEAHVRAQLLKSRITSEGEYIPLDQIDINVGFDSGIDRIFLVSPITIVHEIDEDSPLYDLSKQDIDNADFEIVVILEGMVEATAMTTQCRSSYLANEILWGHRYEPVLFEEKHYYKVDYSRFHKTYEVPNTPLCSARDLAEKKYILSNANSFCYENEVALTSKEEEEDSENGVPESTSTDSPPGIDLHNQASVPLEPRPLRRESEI
HEK293 Tl flux – counter-screen for Kir2.1 inhibitors: effect in parental HEK293 cells; FluxOR signal as % of negative control (100 = no effect), % at 10 µM; 2,300 tested, 19% active; shares compounds with KCNQ2 enhance; FluxOR thallium flux fluorescence; 0% = unstimulated blank wells;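 active means dye signal at least 3 control SD above or below untreated wells in both duplicates, raw fluorescence within 3, either direction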;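 further: percent is based on the flux ratio of peak minus minimum fluorescence over baseline F0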
CHO-K1 Tl ctr – nonspecific thallium flux increase in parental CHO-K1, confirmation, counter-screen for KCNQ2 potentiator project, cell-based, FluxOR thallium flux, duplicate. shares compounds with KCNQ2 enhance. parental CHO-K1 cells, FluxOR thallium flux fluorescence; zero = vehicle mean+3SD, 100% = vehicle-minus-blank window. activity increase over 3SD of controls, % at 10 µM. 1,200 tested, 43% active. AID 2282, 2010;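 active means signal rise of at least 3 SD above the untreated control mean, in both duplicate wells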;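 further: counter screen of KCNQ2 potentiator hits so any rise reflects channel-independent effects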
KCNQ1 pot spec – human KCNQ1 channel potentiation off-target, confirmation, selectivity assay for KCNQ2 potentiator project, cell-based, CHO, FluxOR thallium flux; 1,200 tested, 28% active; activation over 3SD threshold, % at 10 µM; AID 2283, 2010; shares compounds with KCNQ2 enhance; CHO KCNQ1 stable, FluxOR thallium flux fluorescence; beyond 3SD, as % of vehicle-control signal;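 active means fluorescence ratio rise of at least 3 SD of vehicle wells above their mean, in both replicate wells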;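 further: 0% = vehicle mean plus 3 SD and 100% = vehicle minus unstimulated blank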
KCNQ2 pot confirm – rat KCNQ2 channel potentiators, confirmation, cell-based, CHO, FluxOR thallium flux, duplicate; shares compounds with KCNQ2 enhance; CHO-KCNQ2 cells, FluxOR thallium flux fluorescence; potentiation, less the hit threshold, % at 10 µM; 1,200 tested, 68% active; AID 2287, 2010;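 active means fluorescence ratio rising 3 SD or more over the vehicle control mean in both replicates, plus primary screen hit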;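 further: peak minus minimum thallium fluorescence divided by baseline after K/Tl stimulus; 0% = vehicle mean plus 3 SD and 100% = vehicle minus unstimulated blank difference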
Kir2-1 sel – mouse Kir2.1 channel activation off-target, confirmation, selectivity assay for KCNQ2 potentiator project, cell-based, HEK293, FluxOR thallium flux; 1,200 tested, 2% active; shares compounds with KCNQ2 enhance; activity over 3SD threshold, % at 10 µM; HEK293 Kir2.1, FluxOR thallium flux fluorescence;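 active means fluorescence ratio rise of at least 3 SD above the vehicle-control mean, seen in both replicates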;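 further: 0% = vehicle mean plus 3 SD and 100% = vehicle minus no-stimulus blank window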
KCNQ2 W236L pot – potentiators of retigabine-insensitive KCNQ2 W236L, mechanism study for KCNQ2 potentiator project, cell-based, rat KCNQ2 W236L, CHO, automated patch clamp; shares compounds with KCNQ2 enhance; automated patch clamp current; current increase over 3SD of negative controls (%), active compounds read high, % at 25 µM; 940 tested, 10% active; AID 2558, 2010;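 active means current increase at least 3 SD of the untreated controls above them in both duplicate recordings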
Numbers without * were called inactive; i = inactive; · = not tested or not shown. In the library only some 1.6% were active in any assay of this set; here they are far more common.

SMILES | KCNQ2 enhance | KCNQ2 inh | Kir21 confirm | HEK293 Tl flux | others
CN1C2CCC1CC(NC(=O)CSCc1ccc(Cl)cc1Cl)C2 (stereo unspecified) | · | i | · | ·
CCCCn1c(N)c(N(CC(C)C)C(=O)CSc2n[nH]c(-c3ccc(C)cc3)n2)c(=O)[nH]c1=O | 0.47 | i | · | ·
COc1ccc(NC(=O)COc2ccccc2C)cc1S(=O)(=O)N1CCCCC1 | · | i | · | ·
COc1cccc(/C=C/C(=O)N(C)CC(=O)Nc2ccc(Cl)c(C(F)(F)F)c2)c1 | 1.18 | i | · | ·
Cc1c(C(=O)OCC(=O)N2CCC(C)CC2)oc2ccccc12 | 10.9* | i | i | i | CHO-K1 Tl ctr=14.4*;KCNQ1 pot spec=-4.9;KCNQ2 pot confirm=17.2*;Kir2-1 sel=-32.3;KCNQ2 W236L pot=i
O=C(Cc1ccccc1)Nc1cc(Cl)ccc1Sc1ccccc1 | · | i | · | ·
COc1cc(F)ccc1S(=O)(=O)n1c(C)nc2ccccc21 | · | i | 52.5%* | i
CCCCN(C(=O)C1CCCO1)c1c(N)n(CC(C)C)c(=O)[nH]c1=O (stereo unspecified) | · | i | · | ·
O=C(CCC(=O)N1CCOc2ccc(Cl)cc21)NCCCN1CCC(Cc2ccccc2)CC1 | · | i | i | i
COc1ccc(OCC(O)Cn2c(=N)n(Cc3ccccc3)c3ccccc32)cc1 (stereo unspecified) | · | i | 45.5%* | i
CCOC(=O)c1c(-c2ccc(C)o2)csc1NC(=S)NC(=O)N(C)C | 14.5* | i | i | 314.0%* | CHO-K1 Tl ctr=-10.2;KCNQ1 pot spec=-18.5;KCNQ2 pot confirm=33.8*;Kir2-1 sel=-8.2;KCNQ2 W236L pot=58.9%*
O=C(CSc1nc(O)cc(=O)[nH]1)N1CCCc2ccccc21 | 0.47 | i | · | ·
Cc1cc(C)c2ccc(/C=N/O)nc2c1O | 11.6* | i | i | i | CHO-K1 Tl ctr=146.6*;KCNQ1 pot spec=12.0*;KCNQ2 pot confirm=-3.2;Kir2-1 sel=-17.3;KCNQ2 W236L pot=i
O=C1CCC(=O)N1c1ccc(NC2CCN(Cc3ccccc3)CC2)c([N+](=O)[O-])c1 | · | i | · | ·
CC1CCc2c(sc3nn[nH]c(=O)c23)C1 (stereo unspecified) | 0.14 | i | · | ·
